High-throughput results as filed in PubChem BioAssay.
ATXN2 expr inh: inhibitors of ATXN2 expression. HEK-293 ATXN2-luciferase reporter, luminescence, 24 h. Potency, µM (titrated, usually from 57 µM), actives largely listed as inhibitors. actives 0.72% (n = 360,000). AID 1745845; further: nearly all actives have a fitted effect of over 55% in size
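ATXN2-luciferase reporter cells (luciferase flanked by upstream and downstream ATXN2 gene portions) were treated 24 h at 37 °C with compounds at up to 57 uM. SteadyGlo luminescence gave expression; GF-AFC fluorescence gave viability.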
SW480 rerep: DNA re-replication induction in SW480 cells; Potency, µM (series often up to 46.1 µM), hits mostly activators; SW480 DNA re-replication, Hoechst DNA content imaging, 48 h; actives 1.8% (n = 340,000); AID 624297; further: nearly all actives have a fitted effect of over 55% in size
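DNA re-replication was detected as more nuclei of elevated Hoechst intensity after 48 hr exposure to compound (23 nL pinned per well of 250 cells).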
PINK1 expr mod: modulators of PINK1 expression | PINK1 immunofluorescence, high-content cytometry, 24 h | Potency, µM (doses to about 76.6 µM), hits mostly activators | actives 0.2% (n = 410,000) | AID 624263; active means well fitted activation curve with a large enough effect; inconclusive means small, poorly fitted or top-dose-only effect; cell line not stated here; further: nearly all actives have a fitted effect of over 65% in size
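Stable cell line treated 24 h with compounds at 5 concentrations (CCCP controls), then fixed and immunostained for PINK1 plus nuclear and cell stains; PINK1 immunofluorescence quantified by laser-scanning microplate cytometry.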
IL-1B inflam inh: inhibitors of inflammasome signaling (IL-1 beta secretion); THP-1 LPS/ATP IL-1B secretion, AlphaLISA, 16 h; active compounds read low; activity change, % at 57.5 µM; actives 4.7% (n = 360,000); AID 743279; in the data active means activity change below about -50%; inconclusive means mostly about -30% to -49%
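Secreted IL-1B measured by AlphaLISA bead assay after 16 h compound exposure of THP-1 cells; compounds (final up to 57.5 uM) added 1 h before LPS (250 ng/mL) and ATP (1.25 mM) stimulation; lower signal means less secretion.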
MCF10A rereplic: induces DNA re-replication in MCF 10a normal breast cells. MCF 10A DNA re-replication, Hoechst nuclear intensity, 48 h. Potency, µM (series often up to 46.1 µM), most hits filed as activators. actives 2.9% (n = 350,000). AID 624296; further: nearly all actives have a fitted effect of over 50% in size
S2 tox: reduces viability in counter-screen for ATXN expression inhibitors; actives 0.49% (n = 400,000); AID 651635; S2 cells (HEK-293 line with an ATXN2-luciferase reporter) viability, CellTiter-Fluor protease fluorescence, 24 h; Potency, µM (doses to about 56.7 µM), usual class: cytotoxic; further: nearly all actives have a fitted effect of over 40% in size
Each line names hits and unclear results; the compound was inactive in the other large screens. Compounds with a hit are over-represented: about 7.1% of the library has one in this group of screens. Unless noted, the call rests on the fitted dose curve; in most records, active means well fitted curve in the direction sought with a large enough effect; inconclusive means small, poorly fitted or top-dose-only effect, or another doubt; inactive means no such curve, though single readings can be large; an effect the other way counts as inactive or inconclusive.

COC(=O)c1ccc(-n2c(/C=C\c3cccc(Br)c3)nc3ccccc3c2=O)cc1	none (no result: ATXN2 expr inh, SW480 rerep, IL-1B inflam inh, MCF10A rereplic, S2 tox)
COc1ccc(OC)c(N(CC(=O)NCCSCc2ccc(C)cc2)S(C)(=O)=O)c1	SW480 rerep inconclusive, IL-1B inflam inh -62, MCF10A rereplic inconclusive
COc1cnn(-c2cccc(C)c2)c(=O)c1Cl	SW480 rerep inconclusive, IL-1B inflam inh inconclusive, MCF10A rereplic inconclusive
O=C(NNC(=O)c1cc(-c2cccnc2)nc2ccccc12)Nc1ccc(Cl)cc1	IL-1B inflam inh -96.4, MCF10A rereplic inconclusive (no result: S2 tox)
COc1ccc(NC(=O)c2noc3c2CCCC3)cc1Cl	none (no result: SW480 rerep, IL-1B inflam inh, MCF10A rereplic)
O=C(NNc1nc(-c2ccccc2)c2cc(Br)ccc2n1)c1ccc(S(=O)(=O)N2CCOCC2)cc1	SW480 rerep inconclusive, IL-1B inflam inh -51
CCOC(=O)Cn1nc(C)n(-c2ccccc2)c1=O	none
Cc1ccccc1NC(=O)C1CC(=O)N(c2ccc3c4c(cccc24)CC3)C1 (configuration not stated)	none (no result: PINK1 expr mod)
COc1ccc(C(=O)NC(=S)Nc2ccc(N3CCCC3)cc2)cc1	none
COc1ccc(CCNc2nc(=S)[nH]c3cc(OC)c(OC)cc23)cc1OC	none (no result: ATXN2 expr inh)
CC(C)(C)C1=CC(O)(c2ccccc2)C=C(C(C)(C)C)C1=O	MCF10A rereplic 5.17µM
Cc1cccc(CNC(=O)c2cnn(-c3nccc(-c4cc(C)sc4C)n3)c2C)n1	none (no result: ATXN2 expr inh, SW480 rerep, IL-1B inflam inh, MCF10A rereplic)
Cc1nn(-c2ccccc2)c(Cl)c1/C=C1/C(=N)N2N=C(C(C)C)SC2=NC1=O	none
CC(NCCC1(Cc2ccccc2Cl)CCOC(C)(C)C1)c1cccs1 (configuration not stated)	IL-1B inflam inh -54
OC(CNCC(c1ccc(Cl)cc1Cl)c1c[nH]c2ccccc12)c1ccccc1 (configuration not stated)	ATXN2 expr inh inconclusive, IL-1B inflam inh -103, MCF10A rereplic inconclusive, S2 tox inconclusive
CC(=O)Nc1ccc(S(=O)(=O)NCCc2csc3nc(-c4ccc(Cl)cc4)nn23)cc1	none (no result: ATXN2 expr inh, SW480 rerep, IL-1B inflam inh, MCF10A rereplic, S2 tox)
CCSc1ccc(-c2cc(NC=O)c3ncc(-c4cccc(C(=O)NCCN(C)C)c4)n3c2)cc1	ATXN2 expr inh inconclusive, IL-1B inflam inh -107.5 (no result: SW480 rerep, MCF10A rereplic)
CCc1nc(N)nc(N)c1-c1ccc(N(C)Cc2ccccc2)c([N+](=O)[O-])c1	ATXN2 expr inh 18.9µM, IL-1B inflam inh -97.8, S2 tox inconclusive
COCc1ccc(-c2c(-c3ccsc3)oc(=O)c3cc(OC)c(OC)cc23)cc1	MCF10A rereplic 3.66µM
COc1ccc(OC)c2c1C(=O)C(Cl)=C(Cl)C2=O	ATXN2 expr inh 7.1µM, SW480 rerep inconclusive, IL-1B inflam inh -117, MCF10A rereplic 2.6µM, S2 tox 7.9µM
CN1CCN(/N=C/c2ccc(N(C)c3ccccc3)cc2)CC1	MCF10A rereplic inconclusive, S2 tox inconclusive
COc1ccc(Cl)cc1N(CC(=O)NCCSCc1ccccc1)S(C)(=O)=O	none
Cc1ccc2nc(-c3ccsc3)c(Nc3ccc(Cl)cc3)n2c1	none (no result: ATXN2 expr inh, SW480 rerep, IL-1B inflam inh, MCF10A rereplic, S2 tox)
Cc1nn(-c2ccccc2)c(Cl)c1/C=C1\SC(=S)NC1=O	SW480 rerep 20.6µM, MCF10A rereplic 10.3µM, S2 tox inconclusive (no result: PINK1 expr mod)
Cc1cccc(NC(=O)c2ccc(NCCc3ccccc3)c([N+](=O)[O-])c2)c1	PINK1 expr mod 14µM
O=C(CCN1C(=O)c2ccccc2S1(=O)=O)N1CCN(c2ccc(F)cc2)CC1	none
COc1cccc(C(c2sc3nc(-c4ccco4)nn3c2O)N2CCN(C)CC2)c1 (configuration not stated)	none (no result: SW480 rerep, IL-1B inflam inh, MCF10A rereplic)
CCc1ccccc1NNC(=O)c1cc(C)on1	MCF10A rereplic inconclusive (no result: ATXN2 expr inh)
COc1cc2c(NC3CCN(C)CC3)nc(N3CCCN(C)CC3)nc2cc1OCc1ccccc1	none (no result: ATXN2 expr inh, SW480 rerep, IL-1B inflam inh, MCF10A rereplic, S2 tox)
Cc1cc(C)cc(N2C(=O)CSC23C(=O)N(CC(=O)NC2CCCCC2)c2ccccc23)c1 (configuration not stated)	none (no result: SW480 rerep, IL-1B inflam inh, MCF10A rereplic)
